Our source for the z-score values is PubChem BioAssay.

A number with no mark means an inactive call. Unless noted, how the calls were made is not given here.
Further: test concentration not given here.

A short description of one assay: P. aeruginosa biofilm formation inhibitors, primary screen, strain PAO1, LB-PBS medium, absorbance 600 nm (AID 1176). As to conditions: P. aeruginosa PAO1 growth/biofilm, A600, 12 h; higher = more signal.
As to `C=C(CCCC)/C(=C/C[C@@H](OC(=O)c1ccncc1)c1ccccc1OCCO)c1cc(C(=O)OC)ccc1OC`, the z-score is 0.506.

For the compound `C=CC[C@]1(C(=O)N2CCOCC2)N=C(c2ccc(OCCCO)cc2)O[C@H]1c1ccccc1CN=[N+]=[N-]`, the z-score was -0.497.

In the case of `C=C(C)[C@@H]1CC=C(C(O)C2C=CC3C(=O)N(C4CCCCC4)C(=O)C3N2Nc2ccc(OC)cc2)CC1` (stereo not given in full), the z-score is 0.987.

With `CC1(C)[C@@H]2CC(C(O)C3C=CC4C(=O)N(c5ccccc5)C(=O)C4N3Nc3ccccc3F)=C[C@@H]1C2` (stereo not given in full), the z-score is 0.16.

Turning to `[N-]=[N+]=NCc1ccccc1[C@H]1OC(c2ccc(OCCCO)cc2)=N[C@@]1(Cc1ccccc1N=[N+]=[N-])C(=O)N1CCCCC1`, the z-score is 0.879.

`CC(C)N1CC=CC23O[C@@H]4C=CCOC(=O)[C@@H]4[C@H]2C(=O)N(CCCCCCO)[C@@H]3C1=O` (stereo not given in full): the z-score is 0.165.

On to `CN1C(=O)C2C=CC(C(O)C3CCCCC3)N(N(c3ccccc3)c3ccccc3)C2C1=O` (stereo not given), for which the z-score is 0.571.

Consider `CC(C)(C)OC(=O)CC[C@]1(C(=O)O)COC(c2ccc(OCCCO)cc2)=N1`, for which the z-score was -0.596.

As to `O=C1O[C@H](c2ccccc2)[C@H](c2ccccc2)N2[C@H]1[C@@H](C(=O)N1CCN(c3ncccn3)CC1)[C@]1(C(=O)Nc3ccc(C#CCCO)cc31)[C@H]2c1ccc(OCCO)cc1`, the z-score was 3.36.

Turning to `CN1C(=O)C2C=CC(C(O)c3cccc4ccccc34)N(NC(=O)OC(C)(C)C)C2C1=O` (stereo not given), the z-score was 0.378.

Another assay is described as follows: S. cerevisiae RM11-1a growth modifiers, primary screen, strain RM11-1a, OD600, basal, 24 h (AID 1177).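 Further: cultures grown under basal conditions with no added stressor.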 Particulars: OD600, 24 h, higher = more signal, called active from +8 up or from −8 down.
In the case of `C=CCN1C(=O)[C@@]2(O[C@@H](CCO)[C@H]([Si](C)(C)c3ccc(OC)cc3)[C@H]2C)c2cc(NC(=O)[C@H](C)O)ccc21`, the z-score was 2.32.

Regarding `COC(=O)[C@@]1(Cc2ccc(OC)cc2)[C@H]2c3cc(C(=O)N4CCCC4)n(CCF)c3C[C@H]2CN1C(=O)c1ccccc1`, the z-score was 0.977.

As for `O=C1N(Cc2ccccc2)c2ccccc2[C@H]2OC(c3ccc(OCCCO)cc3)=N[C@@]12CCS(=O)(=O)c1ccccc1`, the z-score is 2.68.

Take `CC(=O)NCCCC[C@@H]1NC(=O)[C@@H]2C[C@H](C(=O)NCCCC[N+](C)(C)C)[C@H](c3cccc(OCCO)c3)N2C1=O`: the z-score is 0.954.

Consider `COCCCNC(=O)[C@@]1(Cc2ccccc2I)c2ccccc2C(=O)N(Cc2ccccc2Cl)[C@H]1c1ccc(CO)cc1`, for which the z-score is -0.0403.

For `COCCCNC(=O)[C@@]1(Cc2ccccc2CN=[N+]=[N-])N=C(c2ccc(OCCCO)cc2)O[C@H]1c1ccccc1N=[N+]=[N-]`, the z-score was 0.587.

As for `NCCCCCCNC(=O)[C@H]1C[C@H]2C(=O)N3CCC[C@H]3C(=O)N2[C@H]1c1ccc(O)cc1`, the z-score is -1.09.

In the case of `C=C(/C(=C/C[C@@H](OC(=O)c1ccncc1)c1cccc(OCCO)c1)c1cc(C(=O)OC)ccc1OC)C(C)C`, the z-score was 0.0342.

Regarding `CN1C(=O)C2C=CC(C(O)COCc3ccccc3)N(Nc3ccccc3)C2C1=O` (stereo not given), the z-score is 0.328.

For `C=C[C@@H](O)[C@H]1CC(c2ccccc2)=NO1`, the z-score was -0.2.

In the case of `COC(=O)[C@@]1(Cc2ccc(OC)cc2)[C@H]2c3cc(C(=O)N(C)C)n(CCF)c3C[C@H]2CN1C(=O)c1ccccc1`, the z-score was 0.177.

For `C=CCC(OC(C)=O)[C@@H]1[C@@H](N(Cc2ccc(-c3cccc(C(F)(F)F)c3)o2)C(=O)c2cccc3ccccc23)c2cc(OCCCO)ccc2N1C(=O)c1ccc(-c2ccccc2)cc1` (stereo not given in full), the z-score was 0.0679.

For `COc1cc(NN2C(C(O)c3ccc(I)cc3)C=CC3C(=O)N(C)C(=O)C32)cc(OC)c1OC` (stereo not given), the z-score is -0.377.

As to `C=CCC(OC(C)=O)[C@@H]1[C@@H](N(Cc2cccc3ccccc23)C(=O)Cc2ccc(F)cc2)c2cc(OCCCO)ccc2N1C(=O)Cc1ccc(OC)cc1` (stereo not given in full), the z-score is -1.16.

`C=CCOC(=O)[C@@H]1[C@H]2C(=O)O[C@H](c3ccccc3)[C@H](c3ccccc3)N2[C@H](c2ccc(OCCOC(=O)[C@H]3C[C@H]4C(=O)N[C@@H](Cc5ccccc5)C(=O)N4[C@H]3c3cccc(OCCO)c3)cc2)[C@@]12C(=O)Nc1ccc(I)cc12`: the z-score was 2.13.

For the compound `CC(C)c1ccc(NN2C(C(O)c3cccs3)C=CC3C(=O)N(c4ccccc4)C(=O)C32)cc1` (stereo not given), the z-score is 0.883.

Consider `CC1CC/C=C\[C@H]2OC34C=CCN(Cc5ccccc5)C(=O)[C@H]3N(CCO)C(=O)[C@@H]4C2C(=O)O1` (stereo not given in full), for which the z-score was 0.606.

For the compound `COCCOC(=O)N1C(=O)[C@@]2(c3cc(C#CC4(O)CCCCCC4)ccc31)[C@H](C(=O)N1CCc3cc(OC)c(OC)cc3C1)[C@H]1C(=O)O[C@H](c3ccccc3)[C@H](c3ccccc3)N1[C@@H]2c1ccccc1OCCO`, the z-score was 2.98.

Regarding `COc1ccc([Si](C)(C)[C@H]2[C@H](CC(=O)N3CCC[C@H]3CO)O[C@@]3(C(=O)N(Cc4ccc(N5C(=O)c6cccc7cccc5c67)cc4)c4ccccc43)[C@@H]2C)cc1`, the z-score is 1.02.

As for `C=C(C(=O)CC[C@H](OC(=O)c1cccnc1)c1ccc(OCCO)cc1)C(C)C`, the z-score was 0.899.

With `COC(=O)[C@@]1(Cc2ccccc2)[C@H]2c3cc(C(=O)N4CCCC4)n(CCO)c3C[C@H]2CN1C(=O)c1ccccc1`, the z-score is -0.483.

As for `C=CCNC(=O)[C@H]1[C@@H]2C(=O)O[C@@H](c3ccccc3)[C@@H](c3ccccc3)N2[C@@H](c2ccc(OCCO)cc2)[C@]12C(=O)N(C(=O)OCCOC)c1ccc(C#CC3=CCCCC3)cc12`, the z-score is 1.45.

For `O=C1C2C=CC(C(O)c3cccc4ccccc34)N(Nc3ccccc3)C2C(=O)N1c1ccccc1` (stereo not given), the z-score was -0.0805.

`Cc1ccc(S[C@]2(C(=O)O)CC(=O)N(C3CCCCC3)[C@@H]2c2ccc(CO)cc2)cc1`: the z-score was -0.332.

With `CC(=O)NCCCC[C@@H]1NC(=O)[C@H]2C[C@@H](C(=O)NCCCCCN)[C@@H](c3cccc(OCCO)c3)N2C1=O`, the z-score was -1.1.

For `C=C(CCCC)/C(=C/C[C@@H](OC(=O)c1ccncc1)c1ccccc1OCCO)c1cc(C(=O)OC)ccc1OC`, the z-score was 0.111.

As for `C=CC[C@]1(C(=O)N2CCOCC2)N=C(c2ccc(OCCCO)cc2)O[C@H]1c1ccccc1CN=[N+]=[N-]`, the z-score was 0.301.

With `C=C(C)[C@@H]1CC=C(C(O)C2C=CC3C(=O)N(C4CCCCC4)C(=O)C3N2Nc2ccc(OC)cc2)CC1` (stereo not given in full), the z-score is 0.0587.

On to `CC1(C)[C@@H]2CC(C(O)C3C=CC4C(=O)N(c5ccccc5)C(=O)C4N3Nc3ccccc3F)=C[C@@H]1C2` (stereo not given in full), for which the z-score was -0.393.

With `[N-]=[N+]=NCc1ccccc1[C@H]1OC(c2ccc(OCCCO)cc2)=N[C@@]1(Cc1ccccc1N=[N+]=[N-])C(=O)N1CCCCC1`, the z-score was 1.66.

Turning to `CC(C)N1CC=CC23O[C@@H]4C=CCOC(=O)[C@@H]4[C@H]2C(=O)N(CCCCCCO)[C@@H]3C1=O` (stereo not given in full), the z-score is -0.21.

As for `CN1C(=O)C2C=CC(C(O)C3CCCCC3)N(N(c3ccccc3)c3ccccc3)C2C1=O` (stereo not given), the z-score is 0.0139.

Regarding `CC(C)(C)OC(=O)CC[C@]1(C(=O)O)COC(c2ccc(OCCCO)cc2)=N1`, the z-score is 0.433.

`O=C1O[C@H](c2ccccc2)[C@H](c2ccccc2)N2[C@H]1[C@@H](C(=O)N1CCN(c3ncccn3)CC1)[C@]1(C(=O)Nc3ccc(C#CCCO)cc31)[C@H]2c1ccc(OCCO)cc1`: the z-score is 1.2.

Turning to `CN1C(=O)C2C=CC(C(O)c3cccc4ccccc34)N(NC(=O)OC(C)(C)C)C2C1=O` (stereo not given), the z-score is -0.0808.
